GDH-TPI counter-1: GDH-TPI coupled enzyme inhibition counter-screen; 1.2% of 360,000 active; inhibition, % at 4.8 µM; GDH-TPI coupled enzyme counterscreen, NADH absorbance; in the data active = inhibition above about 30%;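 note: 0% = DMSO wells and 100% = wells lacking the enzyme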
Mtb bLac sens: beta-lactam sensitization of Mtb H37Rv; M. tuberculosis H37Rv growth with meropenem, percent inhibition; inhibition, % at 25 µM; 0.27% of 330,000 active; call rule not given here;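 note: growth measured after seven days incubation then overnight dye step; 0% = bacteria only wells and 100% = bacteria with antibiotic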
FadD28 binding: blocks FadD28 binding to the bisubstrate probe; fluorescence polarization; inhibition, % at 12.5 µM; 0.22% of 360,000 active; in the data active = inhibition above about 8.5%, passing the limit was not always enough; inconclusive = no clear call, values can overlap the other calls
Mtb UGM inh: inhibitors of M. tuberculosis UDP-galactopyranose mutase; P9WIQ1; AID 504406; 0.06% of 320,000 active; purified UGM, fluorescence polarization probe displacement; inhibition, % at 10 µM; in the data active = inhibition above about 10%, passing the limit was not always enough; inconclusive = no clear call, values can overlap the other calls
Mtb FBA inh: inhibitors of M. tuberculosis fructose-bisphosphate aldolase; P9WQA3; purified M. tuberculosis FBA, fluorescence read-out; inhibition, % at 1 µM; 2.3% of 360,000 active; AID 588726;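 note: 0% = vehicle and 100% = reference inhibitor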
Target sequence (P9WQA3 whole entry, looked up): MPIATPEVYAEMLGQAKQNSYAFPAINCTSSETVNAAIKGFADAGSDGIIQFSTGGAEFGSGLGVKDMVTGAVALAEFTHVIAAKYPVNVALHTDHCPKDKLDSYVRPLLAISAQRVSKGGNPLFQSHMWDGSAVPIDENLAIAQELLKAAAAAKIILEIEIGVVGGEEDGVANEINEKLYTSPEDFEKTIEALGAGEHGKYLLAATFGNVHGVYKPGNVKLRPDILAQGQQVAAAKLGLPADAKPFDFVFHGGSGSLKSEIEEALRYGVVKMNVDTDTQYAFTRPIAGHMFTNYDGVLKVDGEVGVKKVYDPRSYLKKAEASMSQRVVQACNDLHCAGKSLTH
Rv3671c protease: inhibits the M. tuberculosis serine protease Rv3671c; inhibition, % at 5.96 µM; 0.048% of 320,000 active; AID 2606; in the data active = inhibition above about 38%;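 note: extracellular domain of Rv3671c used as enzyme; 0% = enzyme with DMSO and 100% = no enzyme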
Mtb FBA inh conf: confirmation of M. tuberculosis fructose-bisphosphate aldolase inhibitors; AID 651616; inhibition, % at 1 µM; 78% of 5,600 active; shares compounds with Mtb FBA inh; purified M. tuberculosis FBA, fluorescence read-out;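 note: 0% = vehicle wells and 100% = reference inhibitor wells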
GDH-TPI counter-2: GDH-TPI inhibition counter-screen for FBA inhibitors; shares compounds with Mtb FBA inh; 81% of 5,600 active; inhibition, % at 1 µM; AID 652141; GDH-TPI coupled enzyme counterscreen, fluorescence; in the data active = inhibition above about 10%
GDH-TPI DR: inhibits GDH-TPI coupling enzymes in dose response; shares compounds with Mtb FBA inh; GDH-TPI coupled enzyme assay, fluorescence, artifact counterscreen; IC50, µM; 79% of 170 active; AID 652145; call rule not given here
* marks the source's active call; other numbers are inactive results; ? = inconclusive; . = no result shown; + = active, no number. The list is not random: actives were taken first. Their share in the collection is about 3.7%. Cut-off read from the data, not from the text of the source, unless noted: active = inhibition above about 27%; inactive = the rest.

SMILES	GDH-TPI counter-1	Mtb bLac sens	FadD28 binding	Mtb UGM inh	Mtb FBA inh	Rv3671c protease	Mtb FBA inh conf	GDH-TPI counter-2	others
CC[C@@]1(C(=O)OC)N[C@H](CN(C)C(=O)Nc2ccccc2)[C@@H]2C(=O)N(Cc3ccccc3)C(=O)[C@@H]21	-0.9	-2.1	-1.3	.	-2.2	-1.0	.	.
Cc1oc(/N=C/c2ccc(O)cc2O)c(C#N)c1C	17.9	7.7	-0.5	0.9	70.9*	-0.4	+	+
Cc1nn(-c2ccccc2)c(Cl)c1C(=O)NNC(=O)c1ccccc1O	17.8	9.8	-1.8	0.6	3.5	14.7	.	.
CCCc1cc(CCC)n2nc(N)nc2n1	4.9	.	-1.9	.	31.9*	.	+	178.8*
Oc1ccc(/C=N/Nc2cc(N3CCCC3)nc(N3CCCC3)n2)cc1	10.9	7.1	0.6	-0.2	-1.1	-10.4	.	.
Cc1cccc(OCC(=O)N(C)c2c(N)n(Cc3ccccc3)c(=O)[nH]c2=O)c1C	6.7	-1.5	0.7	-1.7	2.5	-3.2	.	.
CC(=O)c1ccc(-c2cccc([C@H]3[C@@H]4C=CC[C@@H](C)[C@@H]4C(=O)N3Cc3ccccc3)c2)cc1	5.2	.	0.1	.	-1.4	.	.	.
CCCCn1c(N)c(N(CCC(C)C)C(=O)c2c(CC)noc2C)c(=O)[nH]c1=O	5.3	.	0.6	.	-2.2	.	.	.
CCCCN(CC)C(=O)c1cc2cc3ccc(OC)cc3nc2o1	34.3*	76.8	-2.4	0.8	40.7*	-17.5	98.3*	78.2*
N#Cc1c(C(F)(F)F)cc(-c2ccco2)nc1SCc1ccncc1	-0.5	12.9	-4.0	1.6	28.6*	-5.7	56.2*	32.4*
C=CCn1c2ccccc2c(=O)c2cc(C#Cc3cc(OC)cc(OC)c3)ccc21	30.9*	9.2	-1.4	1.7	56.2*	-31.7	9.6	6.5
O=C(/C=C/c1cccc(F)c1)Nc1ccc(S(=O)(=O)Nc2ncccn2)cc1	28.8	52.0	-3.3	-1.6	92.8*	-19.2	29.3*	3.5	GDH-TPI DR=>10
CCc1nc2ccc(C(=O)Nc3ccc(NC(C)=O)cc3)cn2c1N(C)CCCc1ccccc1	-2.2	.	1.0	.	3.6	.	.	.
COC(=O)c1[nH]c2cc(OC)c(OC)cc2c1NC(=O)CN1C[C@H]2C[C@@H](C1)c1cccc(=O)n1C2	11.1	-0.9	-2.3	0.5	36.9*	-5.2	69.4*	53.8*
CN1CCN(c2ccc(CNC(=O)C3(C)Cc4c(-c5ccc6c(c5)OCO6)ccnc4O3)cc2)CC1 (stereo unspecified)	-12.8	.	-4.1	.	32.6*	.	121.2*	102.5*
O=C(NCc1cccc(Cl)c1)C1CCN(S(=O)(=O)c2ccc(F)cc2)CC1	-1.9	4.7	-4.5	0.6	-2.2	-1.2	.	.
OCCN(CCO)c1ccc2ccccc2c1	2.2	4.2	0.2	0.1	109.4*	1.6	33.2*	27.4*
CCOC(=O)c1sc(NC(=O)Nc2ccccc2Cl)cc1C	21.0	68.4	-1.9	-0.2	6.1	-10.3	.	.
Cc1cc2oc(=O)cc(CN3CCCCC3)c2cc1Cl	.	.	-1.3	.	0.2	.	.	.
CNCc1cc(Cl)cc(OC)c1OC(C)C	0.0	.	-1.1	.	65.0*	.	78.9*	86.0*
O=C(COc1cc(Cl)ccc1Cl)N1CCNC1=O	-15.4	.	-5.1	.	-0.9	.	.	.
c1ccc2nc3[nH]cnc3nc2c1	21.2	-1.0	-0.8	2.8	42.0*	-0.6	154.4*	101.3*
Nc1nc2c(ncn2[C@@H]2O[C@H](CNS(=O)(=O)c3cccnc3)[C@@H](O)[C@H]2O)c(=O)[nH]1	.	.	-0.5	.	-0.4	.	.	.
CCN1CCSc2ccc(C(=O)Nc3ccc(NC(C)=O)cc3)cc21	14.8	18.2	-3.1	-3.7	6.8	1.7	.	.
CC1CCc2c(sc3[nH]c(=S)n(C)c(=O)c23)C1 (stereo unspecified)	12.5	2.1	-3.0	-0.3	-5.6	-7.7	.	.
CCOC(=O)COc1ccc2c(c1)C(=O)CC1(CCCCC1)O2	23.8	99.9	-2.0	0.1	53.2*	2.4	89.1*	76.6*
